Data on 34 compounds can be found in PubChem BioAssay AID720566 (Broad Institute, 2013).

Results with a measured potency or affinity are listed apart. The source made the active and inactive calls.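 Rule for the calls: active = in all runs, an absorbance decrease of 25% or more of the average positive control decrease; inconclusive = runs conflict, with both active and inactive results; inactive = all runs inactive, opposite-direction effects included.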

The target of the test is Protein disulfide-isomerase A6 (Homo sapiens) (UniProt Q15084). In words: inhibitors of ERp5-mediated insulin aggregation, dose response, biochemical, turbidity, absorbance 650 nm, cherry-picked samples (AID 720566).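 Note: negative values mean less insulin aggregation so ERp5 inhibition.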 The note with it: Recombinant ERp5 insulin aggregation; series mostly up to 35 µM.
Sequence of Protein disulfide-isomerase A6 (Homo sapiens) (Q15084 whole entry, looked up): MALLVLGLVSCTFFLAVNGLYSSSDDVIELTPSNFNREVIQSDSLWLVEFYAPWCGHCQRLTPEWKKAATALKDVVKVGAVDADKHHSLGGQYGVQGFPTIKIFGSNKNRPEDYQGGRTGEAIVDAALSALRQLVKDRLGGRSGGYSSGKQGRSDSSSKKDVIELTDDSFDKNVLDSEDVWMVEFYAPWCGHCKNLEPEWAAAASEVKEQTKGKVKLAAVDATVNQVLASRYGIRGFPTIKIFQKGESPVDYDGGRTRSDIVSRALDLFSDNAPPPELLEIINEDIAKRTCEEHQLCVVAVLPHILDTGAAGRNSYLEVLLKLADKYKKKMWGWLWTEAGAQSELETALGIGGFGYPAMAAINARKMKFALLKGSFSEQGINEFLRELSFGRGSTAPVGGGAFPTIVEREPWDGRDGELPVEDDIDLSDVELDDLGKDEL
As to `COc1cccc(C(=O)OCC(=O)c2[nH]c(C)c(C(C)=O)c2C)c1`, the outcome was inactive. In the case of `O=C(CCN1C(=O)/C(=C\c2ccccc2)SC1=S)NCCCN1CCOCC1`, the result was inactive. For `C[C@@H]1CCCCO[C@@H](CN(C)Cc2ccc(C(=O)Nc3ccccc3N)cc2)[C@@H](C)CN([C@H](C)CO)C(=O)c2cc(NS(=O)(=O)c3cccs3)ccc2O1` the value was “inactive”; for `C[C@@H]1CN([C@@H](C)CO)S(=O)(=O)c2ccc(C#Cc3cccnc3)cc2O[C@H]1CN(C)C(=O)CN(C)C`, “inactive”. Next, `Cc1ccc(S(=O)(=O)N(C)C)cc1NC(=O)COC(=O)C1(c2ccccc2)CC1`: “inactive”; `CCC(=O)Nc1ccc2c(c1)C(=O)N(C)[C@@H]1CC[C@@H](CC(=O)NCC3CC3)O[C@@H]1CO2`: “inactive”; `COc1ccc(-c2csc(NC(=O)C3CCN(C(=O)c4ccc(F)cc4)CC3)n2)cc1OC`: “inactive”. For `C[C@@H]1CCCCO[C@@H](CN(C)C(=O)CCC(F)(F)F)[C@@H](C)CN([C@@H](C)CO)C(=O)c2cc(NS(=O)(=O)c3ccc(Cl)cc3)ccc2O1` the value was “inactive”; for `C[C@@H]1CN([C@@H](C)CO)C(=O)c2cc(C#CC3CCCCC3)cnc2O[C@@H]1CN(C)S(=O)(=O)c1ccccc1`, “inactive”. On to `COc1ccc(NC(=O)N(C)C[C@H]2Oc3ccc(NS(=O)(=O)c4ccccc4)cc3C(=O)N([C@@H](C)CO)C[C@@H]2C)cc1`, for which the outcome was inactive. For `O=C(C[C@H]1C[C@@H]2c3cc(NC(=O)CC4CC4)ccc3O[C@@H]2[C@@H](CO)O1)NCc1ccc(-c2ccccc2)cc1` the value was “inactive”; for `Cc1ccc(S(=O)(=O)N2CCN(C(=O)CCc3nc4ccccc4c(=O)[nH]3)CC2)c(C)c1`, “inactive”. Consider `Cc1ccc([C@H]2N[C@]3(CCCN(Cc4ccc(Cl)cc4)C3=O)[C@H]3C(=O)N(C)C(=O)[C@@H]23)cc1`, for which the result was inactive. Regarding `Cc1noc(C)c1S(=O)(=O)Nc1cccc2c1O[C@H](CN(C)C(=O)Nc1ccc(C(F)(F)F)cc1)[C@H](C)CN([C@@H](C)CO)C2=O`, the result was inactive.

Turning to `CN1C(=O)c2cc(NC(=O)C3CCCCC3)ccc2OC[C@@H]2O[C@@H](CC(=O)NC3CCCC3)CC[C@H]21`, the outcome was inactive.

`C[C@@H]1CN([C@H](C)CO)S(=O)(=O)c2ccc(-c3ccc(F)cc3)cc2O[C@@H]1CN(C)CC1CC1`: the outcome was inactive.

For `COc1ccc2c3c([nH]c2c1)[C@@H](CO)N(C(=O)C1CCCC1)CC31CCN(C(=O)NC(C)C)CC1`, the result was inactive. For `COCC(=O)N(C)C[C@H]1Oc2cc(C#CC(C)(C)O)ccc2S(=O)(=O)N([C@H](C)CO)C[C@H]1C` the value was “inactive”.

For `COCC#Cc1cnc2c(c1)C(=O)N([C@H](C)CO)C[C@@H](C)[C@H](CN(C)C(=O)NC1CCCC1)O2`, the result was inactive. Turning to `O=C(C[C@H]1C[C@@H]2c3cc(NC(=O)NC4CCCC4)ccc3O[C@@H]2[C@@H](CO)O1)NCc1ccc(Cl)cc1`, the outcome was inactive. For `C[C@@H]1CN([C@H](C)CO)C(=O)c2cc(NC(=O)Nc3ccc(C(F)(F)F)cc3)ccc2O[C@@H]1CN(C)S(=O)(=O)c1ccc(F)cc1` the value was “inactive”; for `CCCC(=O)N1CC2(C1)CN(C(=O)C1CCCCC1)[C@H](CO)c1[nH]c3cc(OC)ccc3c12`, “inactive”; for `C[C@@H]1CN([C@@H](C)CO)C(=O)Cc2cc(NC(=O)Cc3ccccc3)ccc2O[C@@H]1CN(C)C(=O)Nc1ccc(C(F)(F)F)cc1`, “inactive”. For `C[C@H]1CN([C@@H](C)CO)C(=O)c2cccc(NC(=O)c3nc4ccccc4s3)c2O[C@@H]1CN(C)C(=O)Nc1ccc(C(F)(F)F)cc1` the value was “inactive”; for `C[C@H](O)C#Cc1cnc2c(c1)C(=O)N([C@@H](C)CO)C[C@H](C)[C@H](CN(C)CC1CCCCC1)O2`, “inactive”. For the compound `C[C@H](CO)N1C[C@H](C)[C@H](CN(C)Cc2cncnc2)Oc2ncc(-c3cccc(C#N)c3)cc2C1=O`, the outcome was inactive. Next, `CCC1(CC)NC(=O)N(CC(=O)OC(C)C(=O)Nc2ccc(NC(C)=O)cc2)C1=O` (centres undefined): “inactive”.

In the case of `C[C@@H]1CN([C@@H](C)CO)C(=O)c2cc(-c3cccc(C#N)c3)cnc2O[C@H]1CN(C)Cc1cncnc1`, the result was inactive. Next, `O=C(Nc1ccncc1)C1CCN(S(=O)(=O)c2cccc(C(F)(F)F)c2)CC1`: “inactive”; `Cc1noc(C)c1NC(=O)Nc1cccc2c1O[C@H](CN(C)S(=O)(=O)c1ccc(Cl)cc1)[C@@H](C)CN([C@H](C)CO)C2=O`: “inactive”; `CCC(=O)Nc1ccc2c(c1)C(=O)N(C)[C@H]1CC[C@@H](CC(=O)NCC3CC3)O[C@@H]1CO2`: “inactive”.

Take `CN(C)C(=O)C[C@H]1C[C@H]2c3cc(NS(C)(=O)=O)ccc3O[C@H]2[C@@H](CO)O1`: the outcome was inactive. For `CN(C)C(=O)C[C@@H]1C[C@H]2c3cc(NS(C)(=O)=O)ccc3O[C@H]2[C@@H](CO)O1` the value was “inactive”. On to `CCN1[C@@H]2c3ccc(-c4ccccc4)c(=O)n3C[C@@H]2[C@@H](CO)[C@@H]1C(=O)NCC(F)(F)F`, for which the outcome was inactive.
